PfM18AAP inh-1 = PfM18AAP inhibitors, malaria aminopeptidase, primary screen, biochemical, QFRET, recombinant enzyme; M18 aspartyl aminopeptidase (Plasmodium falciparum 3D7); H-Glu-NHMec fluorogenic cleavage; inhibition, % at 7.35 µM; 290,000 compounds, 1.2% hits; AID 1822, 2009;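 active = inhibition above the campaign mean inhibition over all tested compounds plus 3 SD, cut at about 28% in these data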;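 also: 0% = plate median of test compound wells and 100% = 2 mM ZnCl2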
Cardio protect = cardioprotection against H2O2-induced cell death, primary screen, uHTS, H9c2 cells, ATPLite luminescence; H9c2 cardiomyocytes, H2O2 injury protection, 2 h; 360,000 compounds, 0.63% hits; AID 588492, 2011; protection from H2O2 cell death, % at 20 µM;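 active = compounds giving at least 50% protection of heart cells from peroxide-induced death in the single-dose screen, raw or plate-pattern-corrected value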;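 also: 0% = DMSO wells with peroxide and 100% = DMSO wells without peroxide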
PfGluPho inh = PfG6PD enzyme inhibitors, primary screen, biochemical, fluorescence intensity, uHTS; glucose-6-phosphate dehydrogenase-6-phosphogluconolactonase (Plasmodium falciparum 3D7); PfGluPho enzyme, NADPH resazurin-diaphorase fluorescence; inhibition, % at 20 µM; 350,000 compounds, 0.78% hits;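 active = inhibition reaching at least a set limit at 20 µM in the primary screen, cut at about 59% in these data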;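 also: 0% = DMSO wells with substrate and 100% = DMSO wells lacking glucose-6-phosphate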
PHOSPHO1 inh = PubChem AID 1565; recombinant PHOSPHO1, absorbance phosphatase assay; inhibition, % at 13.3 µM; 290,000 compounds, 1.1% hits; in the data active = inhibition above about 60%
Target sequence (Q8TCT1 whole entry, looked up): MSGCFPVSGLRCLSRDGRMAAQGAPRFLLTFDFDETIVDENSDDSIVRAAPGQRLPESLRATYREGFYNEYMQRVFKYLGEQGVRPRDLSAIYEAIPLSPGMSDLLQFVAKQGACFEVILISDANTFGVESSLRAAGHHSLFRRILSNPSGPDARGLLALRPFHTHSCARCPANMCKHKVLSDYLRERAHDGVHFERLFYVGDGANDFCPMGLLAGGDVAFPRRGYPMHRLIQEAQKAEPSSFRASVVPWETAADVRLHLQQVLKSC
ALR inh = inhibitors of human ALR sulfhydryl oxidase, primary screen, biochemical, H2O2 detection, HRP-luminol luminescence, single point; AID 485317, 2010; purified ALR, DTT oxidation; 290,000 compounds, 3.8% hits; inhibition, % (test concentration not listed); FAD-linked sulfhydryl oxidase ALR (Homo sapiens), P55789;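 active = mean replicate inhibition above about 79%, with every replicate also reaching it, limit read from the data; inconclusive = only one of the two criteria met; inactive = mean below limit and not every replicate reaching it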
Target sequence (P55789 whole entry, looked up): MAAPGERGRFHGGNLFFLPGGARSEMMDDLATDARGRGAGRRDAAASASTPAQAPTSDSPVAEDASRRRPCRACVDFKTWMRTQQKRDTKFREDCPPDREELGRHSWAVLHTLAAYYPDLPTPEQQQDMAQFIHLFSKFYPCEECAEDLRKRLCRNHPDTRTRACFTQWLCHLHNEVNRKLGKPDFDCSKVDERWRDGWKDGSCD
PfM18AAP inh-2 = PfM18AAP inhibitors, malaria aminopeptidase, confirmation, biochemical, QFRET, recombinant enzyme, triplicate; 2,400 compounds, 28% hits; AID 2170, 2009; H-Glu-NHMec fluorogenic cleavage; shares compounds with PfM18AAP inh-1; inhibition, % at 7.35 µM;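 active = mean inhibition over replicate wells above the hit cutoff set for the earlier primary screen, cut at about 29% in these data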;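 also: 0% = median of test compound wells and 100% = 2 mM ZnCl2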
CTSL1 counter = cathepsin L1 inhibitors, retest, confirmation, counter-screen for PFM18AAP inhibitor project, biochemical, QFRET, triplicate; purified cathepsin L1, Z-Leu-Arg-MCA fluorescence; shares compounds with PfM18AAP inh-1; 2,400 tested, under 10 active; inhibition, % at 5.96 µM;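 active = average inhibition across replicates above the hit cutoff set in the earlier primary screen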;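 also: 0% = median of test compound wells and 100% = Z-Phe-Ala-diazomethylketone 1 µM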
An asterisk follows results filed as active; ? = inconclusive; . = not tested or not shown. Rows were chosen to be rich in hits. Some 5.6% of all compounds tested hit in one or more screens of this group.

SMILES	PfM18AAP inh-1	Cardio protect	PfGluPho inh	PHOSPHO1 inh	ALR inh	PfM18AAP inh-2	CTSL1 counter
COc1ccc(NS(=O)(=O)c2cc3c4c(c2)C(C)C(=O)N4CCC3)cc1 (stereo not given)	0.4	-2.8	7.1	41.2	-2.7	.	.
c1ccc(CN2CCC3(CC2)Nc2ccccc2S3)cc1	34.3*	3.2	-7.9	-9.9	16.4	-54.5	5.3
CC(C)Cc1c(O)nc(SCCN2CCOCC2)[nH]c1=O	5.6	-2.8	-2.5	3.7	12.1	.	.
CC(NNC(=S)N1CCN(c2ccccn2)CC1)c1nccc2ccccc12 (stereo not given)	.	34.8	-2.6	.	.	.	.
OC[C@@H]1CN(Cc2ccco2)C[C@H](n2cnc3c(N4CCN(c5ccccc5)CC4)ncnc32)O1	.	-0.9	.	.	.	.	.
COc1cccc(/C=N/NC(=O)CSc2ccccc2C)c1OC	2.5	-3.1	14.7	-7.4	-8.7	.	.
COc1ccc(S(=O)(=O)N2CCCCC2)cc1NC(=O)CNc1ccc(F)cc1C	.	-7.3	14.0	.	-39.7	.	.
CCN(CCCNC(=O)C1CCCN(S(=O)(=O)CC)C1)c1cccc(C)c1 (stereo not given)	47.3*	5.7	11.6	16.9	98.7*	-39.6	-2.9
CCOC(=O)Cc1csc(NC(=O)NC2(C(F)(F)F)Oc3ccccc3O2)n1	90.1*	50.2*	34.9	14.8	33.8	67.6*	0.6
COc1ccc(C2=CC(=O)C=CC2=O)cc1	56.4*	.	.	34.7	.	61.8*	-3.1
COc1ccccc1NC(=O)CSCc1ccc([N+](=O)[O-])cc1	1.1	-0.3	11.0	38.5	.	.	.
CN(C)CCNc1ncnc2c1ncn2[C@H]1CN(Cc2cccnc2)C[C@@H](CO)O1	.	0.3	.	.	.	.	.
Cc1cc(C)cc(NC(=O)Nn2cnnc2)c1	54.5*	-0.9	0.5	36.4	-10.6	37.4*	-2.8
Nc1c(C(=O)NCCc2ccccc2)sc2nc(N3CCOCC3)c3c(c12)CCCC3	37.4*	22.7	54.5	3.5	.	-17.2	-3.4
Cc1ccc(CNC(=O)C2(C)CCN2C(=O)Cc2ccc(C(C)(C)C)cc2)cc1 (stereo not given)	.	-4.9	.	.	.	.	.
COc1cccc(C(c2c(N)[nH]c(=S)[nH]c2=O)c2c(N)[nH]c(=S)[nH]c2=O)c1	33.1*	-4.4	8.9	-30.1	?	-1.8	6.6
CCOC(=O)Cc1csc(NC(=O)NC2(C(F)(F)F)Oc3cc(Cl)c(Cl)cc3O2)n1	93.5*	56.7*	22.9	26.3	98.4*	73.4*	-3.3
CCCCCCCn1ccc(=N)cc1	1.2	-29.1	1.0	47.4	-3.8	.	.
CCN1C(C)=C(C)S/C1=C1\SC(=S)N(N)C1=O	75.5*	2.9	11.7	10.2	.	-19.9	1.5
O=C(Nc1ccc(Br)cc1)Nn1cnnc1	73.3*	-3.5	-0.7	24.0	-1.0	56.3*	-2.2
COCCC(=O)N1CCC(C(=O)Nc2ccc(Oc3ccccc3)nc2)CC1	-4.6	3.1	-9.8	27.3	8.8	.	.
Cc1ccc(NS(=O)(=O)c2cc([N+](=O)[O-])ccc2NNC(=S)Nc2cc(C)ccc2C)c(C)c1	39.2*	-11.6	8.3	-0.5	-2.3	38.6*	0.2
O=C(CNS(=O)(=O)c1ccccc1)OCC(=O)c1ccc([N+](=O)[O-])cc1	33.0*	-6.9	-19.7	8.3	45.5	0.7	-12.7
CCCCCC1(C)NC(=S)N(c2ccccc2)N1 (stereo not given)	14.8	-5.2	11.0	27.6	-2.8	.	.
Cc1ccccc1NC(=O)c1c(C)[nH]c(=S)c(C#N)c1-c1ccco1	16.4	2.8	42.2	-14.7	18.9	.	.
SMILES	PfM18AAP inh-1	Cardio protect	PfGluPho inh	PHOSPHO1 inh	ALR inh	PfM18AAP inh-2	CTSL1 counter
CC(Sc1ncn[nH]1)C(=O)NCc1ccccc1 (stereo not given)	34.7*	-0.4	3.6	28.7	-15.7	17.5	-1.2
CCOC(=O)C1=C(C)NC(SCC(=O)OC)=C(C#N)C1c1ccc(C(=O)OC)cc1 (stereo not given)	36.5*	-5.2	15.3	55.4	-1.8	-12.1	4.6
Nc1ncnc(Sc2ncccn2)c1[N+](=O)[O-]	33.7*	-23.5	-2.6	-30.0	.	-89.9	1.8
Cc1ccc(C(=O)NC(=S)NNC(=O)CCN2CCOCC2)cc1	38.2*	5.5	-21.0	32.5	98.3*	-19.4	-2.7
Cc1ccccc1NC(=O)c1sc2nc(N3CCOCC3)c3c(c2c1N)CCCC3	41.2*	4.2	56.2	12.7	-10.4	25.6	2.7
Fc1ccc(NC(=S)NCCc2ccccn2)cc1	-5.8	2.0	6.6	12.0	51.7	.	.
O=C(O)c1ccc(/C=N/Nc2ncc(C(F)(F)F)cc2Cl)cc1	48.0*	4.3	13.6	14.7	.	-24.9	6.9
CCOc1ccccc1N1CCN(C(=O)CSc2ccc3c(c2)OCCO3)CC1	.	12.9	3.4	.	.	.	.
CSc1nccc(-c2sc(SC)c(C#N)c2-c2ccccc2)n1	-8.3	-1.9	6.7	8.3	-5.9	.	.
NNC(=O)CNS(=O)(=O)c1ccc([N+](=O)[O-])cc1	35.4*	-0.1	10.6	31.7	-25.2	-2.5	-0.3
O=C(C[C@@H]1C/C=C\C[C@@H](Cc2ccc(F)cc2)C(=O)OC[C@@H]2CCCN2C1=O)NCCO	.	3.3	6.7	.	.	.	.
NC(=O)NNc1ncc(C(F)(F)F)cc1Cl	45.3*	1.5	19.6	11.9	?	36.0*	-5.3
O=C(C1=NN[C@@H]2C(=O)N(Cc3ccccc3)C(=O)[C@H]12)c1ccc([N+](=O)[O-])cc1	41.6*	3.3	18.8	1.5	.	-3.4	8.2
COc1cc(C2C3=C(CC(C)(C)CC3=O)N(C)C3=C2C(=O)CC(C)(C)C3)ccc1O	33.7*	4.5	-6.5	-21.4	-22.6	-16.3	-4.2
Cc1ccc(NC(=O)CSCC(=O)Nc2cc(S(=O)(=O)N3CCOCC3)ccc2OC(C)C)cc1	.	-2.7	-7.7	.	.	.	.
Cc1ccc(N2C(=O)c3ccccc3C2C(=O)c2ccc(C)c(C)c2O)cc1 (stereo not given)	41.6*	-4.1	26.7	43.0	-11.2	-18.0	1.4
Cc1cccc(NS(=O)(=O)c2nnc(NC(=O)c3cccc(C)c3)s2)c1	0.9	32.0	-30.1	20.2	59.4	.	.
COc1ccccc1C1C2=C(N=c3s/c(=C/c4cccc(OCC(=O)O)c4)c(=O)n31)c1ccccc1CC2 (stereo not given)	36.5*	3.8	-12.8	-1.5	-44.6	-33.5	-2.2
Cc1ccc(N2C(=O)c3ccccc3C2C(=O)c2cc(C)ccc2O)cc1 (stereo not given)	54.8*	-10.0	18.3	13.3	-16.7	23.9	2.4
Cc1ccccc1-c1cnc(C(O)c2c(C)cccc2C)[nH]1 (stereo not given)	.	-0.7	.	.	.	.	.
Oc1ccc(-c2cn3ccccc3n2)cc1O	69.7*	27.6	4.1	35.6	98.8*	58.4*	-1.7
O=C(c1ccc(Cl)cc1)c1c[nH]cc1-c1ccccc1	36.7*	-0.8	11.9	-29.1	.	-43.0	1.0
O=C(NC(=S)NNC(=O)c1ccccc1O)c1ccc(F)cc1	27.6	9.6	-30.3	-104.2	10.2	.	.
COc1ccc(C(=O)NCc2nnc(SCC(=O)Nc3nnc(C)s3)o2)cc1OC	47.3*	5.4	6.1	-63.1	-2.9	-35.6	1.2

Bioassay records: PubChem, several laboratories
